MITF primary: human MITF inhibition, primary screen. inhibition, % at 2.6 µM. hit rate 0.91% among 650,000. AID 1259374. AlphaScreen MITF homodimerization, bead proximity signal. O75030; in the data active = inhibition above about 50%;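 note: 0% = vehicle wells with protein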
Target sequence (O75030 whole entry, looked up): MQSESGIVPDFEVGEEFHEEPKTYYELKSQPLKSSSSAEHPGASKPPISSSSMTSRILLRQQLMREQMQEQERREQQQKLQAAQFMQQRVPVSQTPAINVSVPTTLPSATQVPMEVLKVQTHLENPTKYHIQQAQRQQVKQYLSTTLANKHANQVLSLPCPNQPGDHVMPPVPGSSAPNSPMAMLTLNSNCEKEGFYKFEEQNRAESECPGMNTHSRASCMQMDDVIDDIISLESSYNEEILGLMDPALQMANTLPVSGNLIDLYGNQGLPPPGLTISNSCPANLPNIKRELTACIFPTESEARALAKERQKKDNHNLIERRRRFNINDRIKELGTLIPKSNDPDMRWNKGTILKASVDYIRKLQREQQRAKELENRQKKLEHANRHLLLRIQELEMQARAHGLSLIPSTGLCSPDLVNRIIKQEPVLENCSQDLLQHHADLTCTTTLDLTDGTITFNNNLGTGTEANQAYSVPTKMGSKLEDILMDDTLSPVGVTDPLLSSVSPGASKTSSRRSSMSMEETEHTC
GPR151 activ: human GPR151 activation; hit rate 1% among 650,000; AID 1508602; PathHunter beta-arrestin GPR151 cells, luminescence; Q8TDV0; activation, % at 11.2 µM; in the data active = activation above about 4.9%;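 note: 0% = median of compound wells and 100% = cells with positive control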
FBW7 act: activators of human E3 ligase FBW7 | AID 1259310 | hit rate 0.13% among 650,000 | normalized activity (activation), % at 26.1 µM | AlphaScreen FBW7–phospho-cyclin E peptide binding, activator screen | Q969H0; in the data active = normalized activity above about 1.9%;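 note: purified mutant Fbw7 with reduced substrate affinity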
TEAD-YAP block: TEAD-YAP interaction inhibition | HEK-TIYL cells, TEAD-Gal4/YAP UAS-luciferase luminescence | inhibition, % at 9.12 µM | hit rate 1.4% among 640,000; in the data active = inhibition above about 32%;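 note: 0% = median of test compound wells and 100% = reference inhibitor wells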
GPR151 conf act: human GPR151 activation, confirmation screen | GPR151 PathHunter beta-arrestin cells, luminescence, 90 min; % of EA-reagent control over plate median | activation, % at 11.2 µM | shares compounds with GPR151 activ | 6,700 tested, under 10 active;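 active = mean percent activation across replicates above the confirmation screen cutoff of 4.91%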
GPR119 ag: GPR119 activation, counter-screen for GPR151 activators; shares compounds with GPR151 activ; GPR119 PathHunter beta-arrestin cells, luminescence, 90 min; 0 = compound-well median, 100 = enzyme-acceptor control; activation, % at 11.2 µM; hit rate 0.3% among 6,700; AID 1508611;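 active = mean percent activation in the counterscreen above 29.09%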;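 note: counterscreen on off-target GPR119 to flag nonselective hits from the GPR151 activator screen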
Numbers without * were called inactive; nt = no result shown. The list is not random: actives were taken first. Their share in the collection is about 3.4%.

SMILES | MITF primary | GPR151 activ | FBW7 act | TEAD-YAP block | GPR151 conf act | GPR119 ag
Cc1ccc(/C=N/NC(=O)c2cc(-c3ccccc3)n[nH]2)c(O)c1 | -48 | -1 | 0 | 9 | nt | nt
Cc1cc(OCCCNCCN(C)C)ccc1[N+](=O)[O-] | -4 | 5.4* | 0 | -6 | 0 | -11
COc1ccccc1C1N(c2cc(Cl)ccc2OC)C(=O)C2CCCN21 (centres undefined) | 4 | 6.8* | 0 | 1 | -1 | -8
CCc1c(C)nc2cc(-c3cccs3)nn2c1N1CCC(O)CC1 | 17 | 6.2* | 0 | 1 | 2 | 9
CCCNc1nc(NC2CCN(Cc3ccccc3)CC2)nc2c1ncn2-c1ccsc1 | 3 | 1 | 0 | 23 | nt | nt
CCOC(=O)C1=C(C)N=c2s/c(=C\c3ccc(-c4cc([N+](=O)[O-])ccc4OC)o3)c(=O)n2C1c1ccc2c(c1)OCO2 (centres undefined) | -9 | -1 | 0 | -1 | nt | nt
O=S(=O)(Nc1ccc(Cl)cc1F)c1cnc[nH]1 | 3 | 11* | 0 | -11 | 1 | 12
Cc1[nH]c2ccc(F)cc2c1CCNC(=O)c1cccc([N+](=O)[O-])c1 | 3 | 0 | 0 | -2 | nt | nt
CC(C)CCN1CCNC(=O)C1CC(=O)N(Cc1nccn1C)C(C)C (centres undefined) | 5 | 5.8* | 0 | 5 | -1 | -4
NS(=O)(=O)c1ccc(N/N=C/c2ccccc2Cl)c([N+](=O)[O-])c1 | 3 | 0 | 0 | 6 | nt | nt
Cc1ccc(Oc2ccc(-c3cnc4ccccc4n3)cc2[N+](=O)[O-])c(-n2nc3ccccc3n2)c1 | 6 | 1 | 0 | -1 | nt | nt
COc1cccc(CC2(CO)CCN(C(=O)C3=CCCCC3)CC2)c1 | 3 | 0 | 0 | 10 | nt | nt
CCOC(=O)C1=C(C)N=c2s/c(=C\c3ccc(Br)o3)c(=O)n2C1c1ccc(OC(C)C)cc1 (centres undefined) | 14 | 5.0* | 0 | -7 | 1 | -7
O=C(O)c1cccc(N2CCCC2=O)c1 | -4 | 5.4* | 0 | -6 | 0 | 12
COc1ccc(S(=O)(=O)Nc2ccc(-c3cn4cccnc4n3)cc2)cc1OC | -4 | -1 | 0 | -3 | nt | nt
CC(C)c1nnc(C2CCN(C(=O)Cn3c(=O)oc4ccccc43)CC2)o1 | -11 | 9.7* | 0 | 11 | 1 | 0
CCn1c(=O)c2cc(S(N)(=O)=O)ccc2n(CC)c1=O | -11 | -1 | 0 | -2 | nt | nt
O=C(CSc1nnc2ncccn12)Nc1ccccc1N1CCCCCC1 | 12 | 0 | 0 | -13 | nt | nt
O=C(CS(=O)(=O)c1ccccc1)NCc1ccc2c(c1)OCO2 | 8 | 5.1* | 0 | -3 | 1 | 14
Cc1ccc(NC(=O)N(CCN(C)C)Cc2cc3cc4c(cc3[nH]c2=O)OCO4)cc1 | 1 | -1 | 0 | 1 | nt | nt
CCCNCCC1CCC(=O)N1CCc1cccc(OC)c1 (centres undefined) | 9 | 6.7* | 0 | -11 | -1 | 10
CC(=O)N[C@H]1[C@H](OCCCN2C(=O)c3ccccc3C2=O)O[C@H](CO)[C@@H](O)[C@@H]1O | 14 | 1 | 0 | -4 | nt | nt
O=C(CCN1C(=O)/C(=C\c2cccs2)SC1=S)N1CCCC1 | 5 | 6.0* | -1 | 21 | -1 | -8
O=C(NCC1CCCN(Cc2ccc(CO)o2)C1)c1ccc(-c2ccccc2)cc1 (centres undefined) | 10 | 16* | 0 | -6 | 0 | -7
OC1CCN(Cc2ccccc2C(F)(F)F)CC1 | 40 | 1 | 0 | 6 | nt | nt
SMILES | MITF primary | GPR151 activ | FBW7 act | TEAD-YAP block | GPR151 conf act | GPR119 ag
O=C(Nc1sc2c(c1C(=O)N1CCCCC1)CCC2)c1ccccc1F | 16 | -2 | 0 | -2 | nt | nt
O=C(N/N=C/c1c(O)ccc2ccccc12)C(=O)N1CCCC1 | -96 | 1 | 0 | 16 | nt | nt
CN1C(=O)/C(=C2\SC(N3CCOCC3)=NC2=O)c2ccccc21 | 16 | -2 | 1 | -8 | nt | nt
COc1cccc(C2C(C(=O)OC3CCCC3)=C(C)NC3=C2C(=O)CC(c2ccccc2)C3)c1OC (centres undefined) | -19 | -1 | 0 | 4 | nt | nt
Cc1ccc(Cl)cc1NC(=S)N(CCCN1CCCC1)Cc1cccs1 | 4 | 0 | 0 | -2 | nt | nt
O=c1nc2s/c(=C\c3ccc(-c4ccccc4F)o3)c(=O)n2c2sc3c(c12)CCCC3 | 17 | -1 | 1 | 2 | nt | nt
COc1cccc(C(=O)/C=C2/NCC3c4ccccc4CCN3C2=O)c1 (centres undefined) | -6 | 0 | 0 | -43 | nt | nt
CCOc1cccc(N2C(=O)CC(NNC(=O)c3cccc(F)c3)C2=O)c1 (centres undefined) | 2 | 2 | 0 | -5 | nt | nt

Source: PubChem
